# Unmarked numbers belong to inactive results. Records with an inconclusive call do not appear. A call without a number means that no potency is given here. Calls of active or inactive are those of the source. Calls come from the whole dose curve; as a rule, active = well fitted curve in the direction sought with a large enough effect in the repeat runs; inconclusive = weak or mixed curves; inactive = no such curve, though single readings can be large; an effect the other way counts as inactive or inconclusive.
# Legend:
# [1] = A CellTox Green Cytotoxicity Assay to monitor cytotoxicity in HEK293 cells - 40 hour (AID 1224871); note: nearly all actives have a fitted effect of over 45% in size; note: potency is the fitted concentration of half-maximal effect
# Procedure, shortened: (§1)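 Cells (HEK293, 600/well) and dye reagent are dispensed together. After 5 h at 37 C, 23 nL compound is pinned in. Plates stay at 37 C for 40 h with fluorescence read at 0h, 8h, 16h, 24h, 32h and 40h.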
# [2] = qHTS RealTime-Glo MT Cell Viability Assay in HEK293 cells - 16 hour (AID 1224872); note: top concentration of the series differs between compounds; nearly all actives have a fitted effect of over 50% in size
# Procedure, shortened: (§2)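 Quantitative high-throughput screen of the Tox21 10K library in HEK293: cells and RealTime-Glo reagents plated together, compound added at 5 h, luminescence monitored through 40 h at 37 C.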
# [3] = qHTS RealTime-Glo MT Cell Viability Assay in HepG2 cells - 8 hour (AID 1224873); note: nearly all actives have a fitted effect of over 55% in size
# Procedure, shortened: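 HepG2 cells mixed with RealTime-Glo MT reagents (NanoLuc plus cell-permeant prosubstrate) were seeded at 600 cells/well, incubated 5 h at 37 C/5% CO2, then pinned with compounds in DMSO; nonlytic luminescence tracked viability during 40 h treatment.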
# [4] = A CellTox Green Cytotoxicity Assay to monitor cytotoxicity in HEK293 cells - 24 hour (AID 1224875); note: series mostly up to about 77 µM; nearly all actives have a fitted effect of over 45% in size
# Procedure, shortened: as §1
# [5] = A CellTox Green Cytotoxicity Assay to monitor cytotoxicity in HepG2 cells - 16 hour (AID 1224876); note: nearly all actives have a fitted effect of over 45% in size
# Procedure, shortened: (§3)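 Cells and non-lytic dye reagent are dispensed together (600 HepG2 cells/well) and incubated 5 h before DMSO compound transfer. Kinetic fluorescence is then recorded in the same wells during 40 h at 37 C.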
# [6] = A CellTox Green Cytotoxicity Assay to monitor cytotoxicity in HepG2 cells - 24 hour (AID 1224878); note: nearly all actives have a fitted effect of over 45% in size; note: potency is the fitted concentration of half-maximal effect
# Procedure, shortened: as §3
# [7] = A CellTox Green Cytotoxicity Assay to monitor cytotoxicity in HepG2 cells - 40 hour (AID 1224879); note: nearly all actives have a fitted effect of over 40% in size; note: potency is the fitted concentration of half-maximal effect
# Procedure, shortened: as §3
# [8] = A CellTox Green Cytotoxicity Assay to monitor cytotoxicity in HEK293 cells - 32 hour (AID 1224881); note: nearly all actives have a fitted effect of over 40% in size; note: potency is the fitted concentration of half-maximal effect
# Procedure, shortened: as §1
# [9] = A CellTox Green Cytotoxicity Assay to monitor cytotoxicity in HepG2 cells - 0 hour (AID 1224882); note: nearly all actives have a fitted effect of over 35% in size
# Procedure, shortened: as §3
# [10] = A CellTox Green Cytotoxicity Assay to monitor cytotoxicity in HepG2 cells - 32 hour (AID 1224883); note: nearly all actives have a fitted effect of over 50% in size; note: potency is the fitted concentration of half-maximal effect
# Procedure, shortened: as §3
# [11] = A CellTox Green Cytotoxicity Assay to monitor cytotoxicity in HEK293 cells - 8 hour (AID 1224884); note: nearly all actives have a fitted effect of over 35% in size
# Procedure, shortened: as §1
# [12] = qHTS RealTime-Glo MT Cell Viability Assay in HepG2 cells - 16 hour (AID 1224885); note: nearly all actives have a fitted effect of over 50% in size
# Procedure, shortened: (§4)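 Compound treatment began 5 h after plating HepG2 cells (600/well) with NanoLuc luciferase and prosubstrate. Plates stayed at 37 C for 40 h; luminescence was captured at six time points, 0 h through 40 h.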
# [13] = qHTS RealTime-Glo MT Cell Viability Assay in HEK293 cells - 8 hour (AID 1224887); note: top concentration of the series differs between compounds; nearly all actives have a fitted effect of over 50% in size
# Procedure, shortened: (§5)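 Real-time viability in HEK293: signal arises when living cells convert a prosubstrate for NanoLuc in the medium, so luminescence tracks viable cell number. Compound (23 nL, DMSO) added 5 h post-seeding; kinetic reads at 0–40 h, 37 C.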
# [14] = A CellTox Green Cytotoxicity Assay to monitor cytotoxicity in HEK293 cells - 16 hour (AID 1224888); note: nearly all actives have a fitted effect of over 35% in size
# Procedure, shortened: as §1
# [15] = qHTS RealTime-Glo MT Cell Viability Assay in HepG2 cells - 0 hour (AID 1224889); note: nearly all actives have a fitted effect of over 50% in size
# Procedure, shortened: as §4
# [16] = A CellTox Green Cytotoxicity Assay to monitor cytotoxicity in HepG2 cells - 8 hour (AID 1224890); note: nearly all actives have a fitted effect of over 45% in size
# Procedure, shortened: as §3
# [17] = qHTS RealTime-Glo MT Cell Viability Assay in HEK293 cells - 40 hour (AID 1224874); conditions: RealTime-Glo luminescence; max response: hits give low values; note: nearly all actives have a fitted effect of over 50% in size; note: potency is the fitted concentration of half-maximal effect
# Procedure, shortened: as §5
# [18] = qHTS RealTime-Glo MT Cell Viability Assay in HEK293 cells - 0 hour (AID 1224880)
# Procedure, shortened: as §5
# [19] = qHTS RealTime-Glo MT Cell Viability Assay in HEK293 cells - 24 hour (AID 1224886); note: nearly all actives have a fitted effect of over 50% in size; note: potency is the fitted concentration of half-maximal effect
# Procedure, shortened: as §2
# [20] = qHTS RealTime-Glo MT Cell Viability Assay in HepG2 cells - 32 hour (AID 1224877); note: nearly all actives have a fitted effect of over 55% in size
# Procedure, shortened: as §4
structure (smiles),measurement,setting,value
Nc1nc(CC(=O)O)cs1,Potency,[1],inactive
same,Potency,[2],inactive
same,Potency,[3],inactive
same,Potency,[4],inactive
same,Potency,[5],inactive
same,Potency,[6],inactive
same,Potency,[7],inactive
same,Potency,[8],inactive
same,Potency,[9],inactive
same,Potency,[10],inactive
same,Potency,[11],inactive
same,Potency,[12],inactive
same,Potency,[13],inactive
same,Potency,[14],inactive
same,Potency,[15],inactive
same,Potency,[16],inactive
O=S(=O)(O)c1ccc(O)c2ncccc12,Potency,[1],inactive
same,Potency,[2],inactive
same,Potency,[3],inactive
same,max response,[17],27.2%
same,Potency,[5],inactive
same,Potency,[7],inactive
same,Potency,[18],inactive
same,Potency,[8],inactive
same,Potency,[9],inactive
same,Potency,[10],inactive
same,Potency,[11],inactive
same,Potency,[12],inactive
same,Potency,[19],inactive
same,Potency,[13],inactive
same,Potency,[14],inactive
same,Potency,[15],inactive
same,Potency,[16],inactive
CCCC(=O)OCC,Potency,[1],inactive
same,Potency,[2],inactive
same,Potency,[3],inactive
same,max response,[17],20%
same,Potency,[5],inactive
same,Potency,[20],inactive
same,Potency,[7],inactive
same,Potency,[8],inactive
same,Potency,[9],inactive
same,Potency,[10],inactive
same,Potency,[11],inactive
same,Potency,[12],inactive
same,Potency,[19],inactive
same,Potency,[13],inactive
same,Potency,[14],inactive
same,Potency,[15],inactive
same,Potency,[16],inactive
Oc1ccc(Sc2ccc(O)cc2)cc1,Potency,[1],inactive
same,Potency,[3],inactive
same,Potency,[17],22.9 µM (active)
same,Potency,[4],inactive
same,Potency,[5],inactive
same,Potency,[20],inactive
same,Potency,[6],inactive
same,Potency,[7],inactive
same,Potency,[18],inactive
same,Potency,[8],inactive
same,Potency,[9],inactive
same,Potency,[10],inactive
same,Potency,[11],inactive
same,Potency,[12],inactive
same,Potency,[14],inactive
same,Potency,[15],inactive
same,Potency,[16],inactive
Nc1nc(N)c2nc(CNc3ccc(C(=O)N[C@@H](CCC(=O)O)C(=O)O)cc3)cnc2n1,Potency,[1],inactive
same,Potency,[2],inactive
same,Potency,[3],inactive
same,Potency,[4],inactive
same,Potency,[5],inactive
same,Potency,[20],inactive
same,Potency,[6],inactive
same,Potency,[7],inactive
same,Potency,[18],inactive
same,Potency,[8],inactive
same,Potency,[9],inactive
same,Potency,[10],inactive
same,Potency,[11],inactive
same,Potency,[12],inactive
same,Potency,[19],inactive
same,Potency,[14],inactive
same,Potency,[15],inactive
O=S1(=O)N=C(O)c2ccccc21,Potency,[1],inactive
same,Potency,[2],inactive
same,Potency,[3],inactive
same,max response,[17],2.61%
same,Potency,[5],inactive
same,Potency,[20],inactive
same,Potency,[6],inactive
same,Potency,[18],inactive
same,Potency,[8],inactive
same,Potency,[9],inactive
same,Potency,[11],inactive
same,Potency,[19],inactive
same,Potency,[13],inactive
same,Potency,[14],inactive
same,Potency,[15],inactive
same,Potency,[16],inactive
Oc1ccc(O)c2c(O)cccc12,Potency,[1],inactive
same,Potency,[3],inactive
same,max response,[17],-0.428%
same,Potency,[4],inactive
same,Potency,[20],inactive
same,Potency,[6],inactive
same,Potency,[7],inactive
same,Potency,[18],inactive
same,Potency,[8],inactive
same,Potency,[9],inactive
same,Potency,[10],inactive
same,Potency,[11],inactive
same,Potency,[12],inactive
same,Potency,[19],inactive
same,Potency,[14],inactive
same,Potency,[15],inactive
same,Potency,[16],inactive
ClC(Cl)(Cl)c1ccc(C(Cl)(Cl)Cl)cc1,Potency,[2],inactive
same,Potency,[3],inactive
same,max response,[17],-9.34%
same,Potency,[4],inactive
same,Potency,[5],inactive
same,Potency,[20],inactive
same,Potency,[7],inactive
same,Potency,[18],inactive
same,Potency,[9],inactive
same,Potency,[10],inactive
same,Potency,[11],inactive
same,Potency,[12],inactive
same,Potency,[19],inactive
same,Potency,[13],inactive
same,Potency,[14],inactive
same,Potency,[15],inactive
same,Potency,[16],inactive
CCCCCC/C=C/C=O,Potency,[1],inactive
same,Potency,[3],inactive
same,max response,[17],35.7%
same,Potency,[4],inactive
same,Potency,[20],inactive
same,Potency,[8],inactive
same,Potency,[9],inactive
same,Potency,[11],inactive
same,Potency,[12],inactive
same,Potency,[19],inactive
same,Potency,[13],inactive
same,Potency,[14],inactive
same,Potency,[15],inactive
same,Potency,[16],inactive
CC(C)(Oc1ccc(Cl)cc1)C(=O)OCCCOC(=O)C(C)(C)Oc1ccc(Cl)cc1,Potency,[1],inactive
same,Potency,[3],inactive
same,max response,[17],-17.7%
same,Potency,[4],inactive
same,Potency,[5],inactive
same,Potency,[20],inactive
same,Potency,[7],inactive
same,Potency,[18],inactive
same,Potency,[8],inactive
same,Potency,[9],inactive
same,Potency,[10],inactive
same,Potency,[11],inactive
same,Potency,[12],inactive
same,Potency,[14],inactive
same,Potency,[15],inactive
c1ccc(OCc2ccc(CCCN3CCOCC3)cc2)cc1,Potency,[1],inactive
same,Potency,[3],inactive
same,Potency,[17],21.3 µM (active)
same,Potency,[4],inactive
same,Potency,[20],inactive
same,Potency,[7],21.3 µM (active)
same,Potency,[18],inactive
same,Potency,[8],inactive
same,Potency,[11],inactive
same,Potency,[12],inactive
same,Potency,[14],inactive
same,Potency,[15],inactive
CCCCC(CC)COCCCN (configuration not stated),Potency,[1],inactive
same,Potency,[3],inactive
same,Potency,[4],inactive
same,Potency,[5],inactive
same,Potency,[20],inactive
same,Potency,[6],inactive
same,Potency,[7],inactive
same,Potency,[18],inactive
same,Potency,[8],inactive
same,Potency,[9],inactive
same,Potency,[10],inactive
same,Potency,[11],inactive
same,Potency,[12],inactive
same,Potency,[13],inactive
same,Potency,[14],inactive
same,Potency,[15],inactive
C=CC(=O)OCC(C)OCC(C)OCC(C)OC(=O)C=C (configuration not stated),Potency,[1],54.9 µM (active)
same,Potency,[17],43.6 µM (active)
same,Potency,[4],inactive
same,Potency,[5],inactive
same,Potency,[6],54.9 µM (active)
same,Potency,[7],49 µM (active)
same,Potency,[18],inactive
same,Potency,[8],54.9 µM (active)
same,Potency,[9],inactive
same,Potency,[10],54.9 µM (active)
same,Potency,[11],inactive
same,Potency,[19],43.6 µM (active)
same,Potency,[13],inactive
same,Potency,[14],inactive
same,Potency,[15],inactive
same,Potency,[16],inactive
CC(=O)/C=C/C1C(C)=CCCC1(C)C (configuration not stated),Potency,[2],inactive
same,Potency,[3],inactive
same,max response,[17],0%
same,Potency,[4],inactive
same,Potency,[5],inactive
same,Potency,[20],inactive
same,Potency,[6],inactive
same,Potency,[7],inactive
same,Potency,[18],inactive
same,Potency,[8],inactive
same,Potency,[9],inactive
same,Potency,[10],inactive
same,Potency,[11],inactive
same,Potency,[12],inactive
same,Potency,[19],inactive
same,Potency,[13],inactive
same,Potency,[14],inactive
same,Potency,[15],inactive
same,Potency,[16],inactive
CCCC(C)C,Potency,[1],inactive
same,Potency,[3],inactive
same,Potency,[4],inactive
same,Potency,[5],inactive
same,Potency,[20],inactive
same,Potency,[6],inactive
same,Potency,[7],inactive
same,Potency,[18],inactive
same,Potency,[8],inactive
same,Potency,[9],inactive
same,Potency,[10],inactive
same,Potency,[11],inactive
same,Potency,[12],inactive
same,Potency,[13],inactive
same,Potency,[14],inactive
same,Potency,[15],inactive

# From PubChem BioAssay (Tox21)
